This is an account of results in PubChem BioAssay (Tox21).

Values without a mark were called inactive. Records with an inconclusive call do not appear. The source made the active and inactive calls. Unless noted, the call rests on the fitted dose curve; in most records, active means well fitted curve in the direction sought with a large enough effect in the repeat runs; inconclusive means weak or mixed curves; inactive means no such curve, though single readings can be large; an effect the other way counts as inactive or inconclusive.

The nature of assay [1]: qHTS assay for small molecule agonists of the p53 signaling pathway (AID 651631; calls by dose curve; further: nearly all actives have a fitted effect of over 15% in size). Summed up: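 Stably transfected HCT-116 cells (beta-lactamase behind p53 response elements) get compounds after a 5 h settling period; 16 h later at 37 °C, FRET substrate is loaded and fluorescence read after 2 h.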
For orientation: qHTS replaces the single test concentration by a dilution series.

Assay [2] is described as follows: qHTS assay for small molecules that induce genotoxicity in human embryonic kidney cells expressing luciferase-tagged ATAD5 (AID 651632). Further: nearly all actives have a fitted effect of over 15% in size. Summed up: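 HEK293T cells carrying a luciferase reporter tagged to ATAD5 were exposed to compound or DMSO vehicle for 16 hr at 37C, 5% CO2. Amplite was added, and after 30 min at room temperature luciferase activity was read as a marker of ATAD5 induction.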

Assay [3] can be described thus: qHTS assay for small molecule agonists of the p53 signaling pathway - cell viability (AID 651633; calls by dose curve;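 further: p53RE-bla HCT reporter cells with a stable beta-lactamase p53 reporter; series mostly up to about 83 µM; nearly all actives have a fitted effect of over 30% in size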). Summed up: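 p53RE-bla cells, seeded at 4,000 per well and rested 5 h at 37 C/5% CO2, received compounds in DMSO for 16 h at 37 C. CellTiter-Glo was then added, and luminescence was read after 30 min at room temperature to gauge cytotoxicity.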
A short description of assay [4]: qHTS assay for small molecules that induce genotoxicity in human embryonic kidney cells expressing luciferase-tagged ATAD5 - cell viability (AID 651634; calls by dose curve; further: nearly all actives have a fitted effect of over 25% in size). Summed up: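 HEK293T cells expressing luciferase-tagged ATAD5 were exposed to compound or DMSO for 15.5 hr at 37C, 5% CO2. Viability was then read as live-cell protease activity by CellTiter-Fluor fluorescence after 30 min at 37C.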

Assay [5] can be described thus: qHTS assay for small molecule disruptors of the mitochondrial membrane potential - cell viability (AID 720634; calls by dose curve;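 further: human HepG2 liver cancer cells; series mostly up to about 83 µM; nearly all actives have a fitted effect of over 20% in size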). Summed up: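 HepG2 cells seeded overnight at 37 C, then exposed to compound or DMSO for 1 hr at 37 C, 5% CO2. m-MPI dye added, then CellTiter-Glo for 30 min at room temperature; viability read as ATP luminescence.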
Assay [6] can be described thus: qHTS assay for small molecule disruptors of the mitochondrial membrane potential (AID 720635). Further: potency means the concentration at half of the fitted maximal effect. Summed up:
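HepG2 cells (2,000/well) attached overnight at 37C, then took compound for 1 hr at 37C, 5% CO2. Mito-MPS dye was added for 30 min; fluorescence was read at 490/535 nm (monomers) and 540/590 nm (aggregates).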

Assay [7] in a line: qHTS assay to test for compound auto fluorescence at 590 nm (red) in HepG2 cells (AID 720674). Summed up:
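Rose Bengal sodium served as the red fluorophore standard. HepG2 monolayers (overnight attachment, MEM with 10% FBS) were exposed to test compounds for 1 hr at 37 C and read at Ex 540/Em 590 nm.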

The nature of assay [8]: qHTS assay to test for compound auto fluorescence at 535 nm (green) in HepG2 cells (AID 720675).
Assay [9] can be described thus: qHTS assay to test for compound auto fluorescence at 460 nm (blue) in HEK293 cells (AID 720678). Summed up: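 Auto fluorescence in the blue band was quantified as triamterene equivalency. HEK293 cells were seeded at 2,000/well, dosed after a 4-5 hr attachment, and kept overnight at 37C before the 405/460 nm reading.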
Assay [10] can be described thus: qHTS assay to test for compound auto fluorescence at 590 nm (red) in HEK293 cells (AID 720679). Summed up: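 Autofluorescence equivalency to Rose Bengal sodium, 540/590nm, in HEK293 cells exposed overnight to 23 nL compound per well.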
Assay [11] in a line: qHTS assay to test for compound auto fluorescence at 535 nm (green) in HEK293 cells (AID 720680).
Assay [12] is described as follows: qHTS assay to test for compound auto fluorescence at 460 nm (blue) in HEK293 cell free culture (AID 720681). Summed up:
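Test compounds were pinned into cell-free culture medium (DMEM with 10% FBS) and fluorescence was read directly at Ex/Em 405/460 nm. Signals were expressed as fluorescence equivalents of triamterene, with DMSO vehicle as control.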

Assay [13] can be described thus: qHTS assay to test for compound auto fluorescence at 535 nm (green) in HEK293 cell free culture (AID 720682). The gist of the method:
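Using fluorescein as calibrant, autofluorescence was quantified at 485/535 nm in cell-free DMEM containing 10% FBS after pintool addition of compound or vehicle.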

Assay [14] in a line: qHTS assay to test for compound auto fluorescence at 590 nm (red) in HEK293 cell free culture (AID 720683). The gist of the method: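 Tox21 10K library compounds were pinned into cell-free DMEM with 10% FBS and fluorescence was read at excitation 540 nm. Activity is expressed as Rose Bengal sodium equivalency.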
The nature of assay [15]: qHTS assay to test for compound auto fluorescence at 590 nm (red) in HepG2 cell free culture (AID 720684). Summed up: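 Measured in medium alone (MEM containing 10% FBS) following pintool addition of compound; emission at 590 nm with 540 nm excitation, referenced to Rose Bengal sodium.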
Assay [16] can be described thus: qHTS assay to test for compound auto fluorescence at 460 nm (blue) in HepG2 cell free culture (AID 720685). Summed up: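 Compound (23 nL) or DMSO pinned into cell-free MEM with 10% FBS; blue fluorescence read at 405/460 nm excitation/emission, expressed as auto-fluorescence equivalency to triamterene.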
Assay [17] is described as follows: qHTS assay to test for compound auto fluorescence at 535 nm (green) in HepG2 cell free culture (AID 720686).
A short description of assay [18]: qHTS assay to test for compound auto fluorescence at 460 nm (blue) in HepG2 cells (AID 720687). Summed up:
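Cells (2,000/well in MEM with 10% FBS) attached overnight at 37 C, then were exposed to compound or DMSO for 1 hr at 37 C, 5% CO2. Fluorescence read at Ex/Em 405/460 nm, expressed as triamterene-equivalent signal.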

For assay [19], the target named is Glucocorticoid receptor (Homo sapiens) (UniProt P04150). In words: qHTS assay to identify small molecule antagonists of the glucocorticoid receptor (GR) signaling pathway (AID 720692; active means well fitted inhibition curve with a large enough effect in the signal ratio in the repeat runs, not every such curve was filed as active; the % refers to the signal ratio). Summed up: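 GR-bla HeLa cells (beta-lactamase reporter under glucocorticoid response element) were pre-plated 4 h at 37 C, treated with compounds plus 5 nM dexamethasone (final) for 18 h, then read by LiveBLAzer B/G FRET fluorescence after 2 h.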

Assay [20] shares this target. In words: qHTS assay to identify small molecule agonists of the glucocorticoid receptor (GR) signaling pathway (AID 720691; active means well fitted activation curve with a large enough effect in the signal ratio in the repeat runs, not every such curve was filed as active; the % refers to the signal ratio). The gist of the method:
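GR-bla HeLa cells (beta-lactamase reporter under glucocorticoid response element) were plated 4 h at 37 C/5% CO2, given compounds in DMSO, and incubated 18 h at 37 C. LiveBLAzer B/G FRET substrate was added for 2 h at room temperature, then fluorescence intensity read.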

Glucocorticoid receptor (Homo sapiens), sequence (P04150 whole entry, looked up): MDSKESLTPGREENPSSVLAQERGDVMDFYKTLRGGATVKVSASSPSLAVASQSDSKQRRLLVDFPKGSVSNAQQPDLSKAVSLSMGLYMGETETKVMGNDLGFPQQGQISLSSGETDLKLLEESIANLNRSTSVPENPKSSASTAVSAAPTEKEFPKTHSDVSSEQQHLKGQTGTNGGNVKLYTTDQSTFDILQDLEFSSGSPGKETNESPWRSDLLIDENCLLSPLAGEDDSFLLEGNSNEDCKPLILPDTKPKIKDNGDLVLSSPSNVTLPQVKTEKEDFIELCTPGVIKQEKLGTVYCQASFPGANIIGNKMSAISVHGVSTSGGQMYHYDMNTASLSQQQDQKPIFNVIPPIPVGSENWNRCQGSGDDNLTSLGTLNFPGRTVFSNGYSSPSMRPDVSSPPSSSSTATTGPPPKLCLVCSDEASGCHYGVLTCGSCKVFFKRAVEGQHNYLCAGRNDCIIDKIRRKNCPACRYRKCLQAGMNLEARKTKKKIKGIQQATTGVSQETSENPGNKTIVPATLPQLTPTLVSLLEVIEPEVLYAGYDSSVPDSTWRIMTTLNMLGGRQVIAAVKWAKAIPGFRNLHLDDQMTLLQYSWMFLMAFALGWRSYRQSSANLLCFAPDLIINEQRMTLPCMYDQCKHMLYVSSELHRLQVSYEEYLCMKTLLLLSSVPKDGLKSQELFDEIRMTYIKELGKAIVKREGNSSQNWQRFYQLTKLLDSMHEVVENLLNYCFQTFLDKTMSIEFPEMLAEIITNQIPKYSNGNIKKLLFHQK

For `CSC(=O)c1cccc2nnsc12`, the Potency result in [1], in [2] and in [6] was “inactive” in each case. Further, the compound was called inactive in assay [3], in [4], in [5], in assay [7], in assay [8] and in assay [9]. Also, the outcome in assay [10], in assay [11], in assay [12], in [13], in assay [14] and in [15] was inactive. For the same compound, the compound was classed as inactive in assay [16], in [17], in assay [18] and in [19].
`C[C@@H]1NC(=O)[C@@H](N)CNC(=O)[C@H](C2CCNC(N)=N2)NC(=O)/C(=C/NC(N)=O)NC(=O)[C@H](CNC(=O)C[C@@H](N)CCCN)NC1=O` (some centres undefined): the Potency result in assay [1], in assay [2], in assay [6] and in assay [20] was “inactive” each time. For the same compound, the compound was classed as inactive in assay [3], in assay [4], in assay [5], in assay [7], in assay [8] and in [9]. For the same compound, the call in assay [10], in assay [11], in [12], in assay [13], in assay [14] and in [15] was inactive. For the same compound, the outcome in [16], in [17], in [18] and in [19] was inactive.
In the case of `CCCC(=O)CC`, the Potency entry in [1], in [2] and in assay [6] was “inactive” in each case. The compound was classed as inactive in [3], in assay [4], in [5], in [7], in assay [8] and in assay [9]. Further, the outcome in assay [10], in [11], in [12], in assay [13], in [14] and in assay [15] was inactive. Also, the result in assay [16] and in assay [18] was inactive.
`CCOC(=O)[C@H](CCc1ccccc1)N[C@H]1CS[C@H](c2cccs2)CN(CC(=O)O)C1=O`: the Potency result in assay [1], in assay [2], in assay [6] and in assay [20] was “inactive” in each case. The compound was called inactive in assay [3], in assay [4], in assay [5], in assay [7], in assay [8] and in [9]. The compound was called inactive in [10], in assay [11], in [12], in assay [13], in assay [14] and in assay [15]. The compound was called inactive in assay [16], in assay [17], in assay [18] and in assay [19].
`COC(=O)c1c(C)cc(O)c(C)c1O`: the Potency entry in assay [1] and in assay [2] was “inactive” in each case. For the same compound, the call in assay [3], in assay [4], in [5], in assay [7], in assay [8] and in assay [9] was inactive. The call in assay [10], in assay [11], in assay [12], in [13], in assay [14] and in [15] was inactive. Further, the compound was called inactive in assay [16] and in assay [18]. In addition, the Potency in assay [6] is 12.2 µM (active).
As to `CCCCCCCCOCCC#N`, the Potency result in assay [1], in assay [2] and in [6] was “inactive” throughout. Further, the compound was called inactive in assay [3], in [4], in assay [5], in assay [7], in assay [8] and in assay [9]. Besides, the result in assay [10], in assay [11], in assay [12], in assay [13], in assay [14] and in assay [15] was inactive. Moreover, the compound was called inactive in [16], in assay [17] and in assay [18].
Regarding `COc1cc(OC)cc(OC)c1`, the Potency result in assay [1], in [2] and in assay [6] was “inactive” in each case. Also, the call in assay [3], in [4], in [5], in assay [7], in [8] and in assay [9] was inactive. Further, the call in assay [10], in [11], in assay [12], in [13], in [14] and in [15] was inactive. The outcome in [16], in assay [17] and in assay [18] was inactive.
